Sampled rows, rich in hits. Any-hit rate of the full collection: about 19%.
IL1B secr inh: blocks inflammasome-driven IL-1 beta release; 4.7% of 360,000 active; activity change, % at 57.5 µM; THP-1 LPS/ATP IL-1B secretion, AlphaLISA, 16 h; active compounds read low; in the data active = activity change below about -50%; inconclusive = mostly about -30% to -49%
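THP-1 cells pretreated 1 hr with compounds (up to 57.5 uM final), then stimulated with LPS (250 ng/mL final) plus ATP (1.25 mM final); secreted IL-1B measured by AlphaLISA after 16 hr, decreased signal indicating inhibition.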
TDP1 cell CPT: DT40-hTDP1 cell growth loss with CPT | Potency, µM (doses to about 46.2 µM), actives largely listed as inhibitors | chicken DT40 Tdp1-/-;hTDP1 cells + 20 nM CPT, ATP luminescence, 48 h | 12% of 420,000 active; also: nearly all actives have a fitted effect of over 55% in size
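Cell growth measured by CellTiter-Glo luminescence after a minimum 48 h, 37 C compound exposure with 20 nM CPT in Tdp1-knockout DT40 cells stably expressing hTDP1, seeded 400/well; qHTS titration format.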
HT1080 IDH1KD tx: toxicity to HT-1080 IDH1 knockdown cells (counter line); Potency, µM (titrated, usually from 46.1 µM), usual class: cytotoxic; HT-1080 IDH1 knockdown viability, ATP luminescence, 48 h; 2% of 360,000 active
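% activity derives from luminescence (CellTiter-Glo), normalised to DMSO and no-cell wells. HT-1080-IDH1KD cells, 750/well, had 48 h compound exposure at 37 °C.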
DT40 TDP1 no CPT: qHTS for Inhibitors of human tyrosyl-DNA phosphodiesterase 1 (TDP1): qHTS in cells in absence of CPT. DT40 Tdp1-/- hTDP1 cells, no CPT, ATP luminescence, 48 h. Potency, µM (series often up to 46.2 µM), actives largely listed as inhibitors. 15% of 420,000 active; also: nearly all actives have a fitted effect of over 55% in size
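Luminescent ATP content (CellTiter-Glo) served as the growth readout. Knockout chicken DT40 cells expressing human TDP1 were exposed to compounds without camptothecin for a minimum 48 hr at 37 °C.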
ELG1 DNA repair: inhibitors of ELG1-dependent DNA repair in HEK293T cells. HEK293T ELG1-luciferase reporter, luminescence, 16 h; DNA damage induced by 5-fluorouridine. Potency, µM (titrated, usually from 46.1 µM), hits mostly inhibitors. 2.3% of 330,000 active. AID 504467; also: nearly all actives have a fitted effect of over 55% in size
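Reporter activity after DNA damage by 5-fluorouridine is monitored. Compound-treated cells incubate 16 hr at 37 °C, then ONE-Glo is added for 30 min before luminescence reading.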
HT1080NT lethal: kills 2HG-producing HT-1080-NT fibrosarcoma cells; HT-1080-NT fibrosarcoma viability, CellTiter-Glo ATP luminescence, 48 h; Potency, µM (top dose mostly 46.1 µM), usual class: cytotoxic; 1.6% of 360,000 active;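 also: NT is the 2HG producing partner of a matched IDH1 knockdown line; nearly all actives have a fitted effect of over 55% in size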
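Compounds were tested in concentration-response format on HT-1080-NT cells for 48 hours at 37 degrees C. Cell viability came from CellTiter-Glo luminescence; curves were classified by r2, response magnitude and activity.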
Of the large screens only hits and unclear results are named; the others gave an inactive call; ! = a repeat was not active. Unless noted, calls follow the shape of the dose curve; as a rule, active = well fitted curve in the direction sought with a large enough effect; inconclusive = small, poorly fitted or top-dose-only effect, or another doubt; inactive = no such curve, though single readings can be large; an effect the other way counts as inactive or inconclusive.

Cc1cccc(Cn2c(O)c(N=NC(=S)Nc3ccccc3F)c3ccccc32)c1	TDP1 cell CPT 7.31µM, DT40 TDP1 no CPT 7.31µM, ELG1 DNA repair 3.66µM
CCCc1nnc(NC(=O)CCC(=O)NC2CCCCCC2)s1	ELG1 DNA repair inconclusive
CCCn1c2ccccc2c2cnn(CC(=O)NCCCN3C(C)CCCC3C)c(=O)c21 (centres undefined)	TDP1 cell CPT inconclusive, DT40 TDP1 no CPT inconclusive
COc1ccccc1-c1cc(C(=O)NC2CCN(C)CC2)c2ccc(Cl)c(C)c2n1	IL1B secr inh inconclusive, TDP1 cell CPT 12µM, HT1080 IDH1KD tx inconclusive, DT40 TDP1 no CPT 21µM
N#CCCN(C(=O)COC(=O)c1ccc(Cl)nc1)c1ccc2c(c1)OCCO2	none (no result: ELG1 DNA repair)
O=C(NCc1ccccc1)c1cc(C2CCCCN2C(=O)c2ccc3c(c2)CCO3)on1 (centres undefined)	TDP1 cell CPT inconclusive, DT40 TDP1 no CPT inconclusive (no result: ELG1 DNA repair)
O=C(O)c1ccc(NC2=C(Cl)C(=O)c3ccccc3C2=O)cc1	TDP1 cell CPT 14.6µM, DT40 TDP1 no CPT 13µM, ELG1 DNA repair inconclusive
Cc1c(C(=O)NCc2ccc3c(c2)OCO3)oc2ccc(S(=O)(=O)N3CCCCC3)cc12	TDP1 cell CPT inconclusive, DT40 TDP1 no CPT inconclusive, ELG1 DNA repair inconclusive
CCSc1nc2c([nH]c3ccccc32)c(=O)n1-c1ccc(OC)cc1	none (no result: IL1B secr inh, HT1080 IDH1KD tx, ELG1 DNA repair, HT1080NT lethal)
COc1cccc(NC(=O)CSCc2cc(=O)c3ccc(C)c(C)c3[nH]2)c1	none (no result: IL1B secr inh, HT1080 IDH1KD tx, ELG1 DNA repair, HT1080NT lethal)
Cc1cnc(-n2ncc(C(=O)N(C)CCc3ccccn3)c2-c2cccs2)nc1-c1ccc(F)cc1	DT40 TDP1 no CPT 12µM (no result: IL1B secr inh, HT1080 IDH1KD tx, ELG1 DNA repair, HT1080NT lethal)
Cc1cc2c(cc3c(=O)n(CC(=O)NCCCN4CC(C)CC(C)C4)ncn32)s1 (centres undefined)	IL1B secr inh inconclusive
O=C(NCCc1ccccc1)c1ccc2c(c1)CCN2S(=O)(=O)c1ccccc1	TDP1 cell CPT 21µM, DT40 TDP1 no CPT 15µM (no result: IL1B secr inh, HT1080 IDH1KD tx, ELG1 DNA repair, HT1080NT lethal)
COc1cccc(-n2c(SCC(=O)N3CCc4ccccc43)nnc2-c2c[nH]c3ccccc23)c1	TDP1 cell CPT 16.4µM, DT40 TDP1 no CPT 23.1µM
Cc1ccc(SCc2nc3ccccc3n2CC(=O)Nc2ccc(Cl)cc2)cc1	TDP1 cell CPT 21µM, HT1080 IDH1KD tx inconclusive, DT40 TDP1 no CPT inconclusive, ELG1 DNA repair 7.3µM, HT1080NT lethal inconclusive
O=C(NCc1ccccc1)C1Nc2ccc(OC(F)(F)F)cc2C2C=CCC12 (centres undefined)	TDP1 cell CPT 23µM, DT40 TDP1 no CPT inconclusive (no result: ELG1 DNA repair)
Cc1cc(C(=O)CN2C(=O)C(=O)N(Cc3ccccc3)C2=O)c(C)n1-c1ccccc1F	DT40 TDP1 no CPT inconclusive
COc1ccccc1Cn1cnc2cccnc21	none
O=S(=O)(O)O	none (no result: IL1B secr inh, HT1080 IDH1KD tx, ELG1 DNA repair, HT1080NT lethal)
CCOc1ccc2ccccc2c1/C=N/NC(=O)CNC(=O)Cc1ccccc1	TDP1 cell CPT 18µM
C=CCN1C(c2ccc(Br)cc2)=CS/C1=C(/C#N)c1nnc(N2CCOCC2)n1-c1ccccc1	TDP1 cell CPT 7.3µM, DT40 TDP1 no CPT 8.2µM, ELG1 DNA repair inconclusive
O=[N+]([O-])c1ccc(/C=N/Nc2ccnc3cc(Cl)ccc23)o1	IL1B secr inh -94, TDP1 cell CPT 15µM, HT1080 IDH1KD tx inconclusive, DT40 TDP1 no CPT 16µM, HT1080NT lethal inconclusive
O=[N+]([O-])c1cnc(Sc2ccncn2)c([N+](=O)[O-])c1	IL1B secr inh inconclusive, TDP1 cell CPT 1.2µM, DT40 TDP1 no CPT 1.2µM (no result: ELG1 DNA repair)
COc1ccc(NC(=O)CCCNC(=O)c2ccc(Cl)cc2)cc1S(=O)(=O)N1CCCCC1	TDP1 cell CPT inconclusive, DT40 TDP1 no CPT 21µM (no result: ELG1 DNA repair)
CC(=O)c1ccccc1NS(=O)(=O)c1cc2c(cc1C)NC(=O)CO2	none (no result: IL1B secr inh, HT1080 IDH1KD tx, ELG1 DNA repair, HT1080NT lethal)
CN1CCN(C(=S)Nc2ccccc2Cl)CC1	DT40 TDP1 no CPT inconclusive
Cc1ccc(C(=O)NCC(=O)OCC(=O)/C=C2\N(C)c3ccccc3C2(C)C)cc1C	TDP1 cell CPT 16µM, DT40 TDP1 no CPT inconclusive
COc1ccc(-c2csc3nc(-c4ccccc4C)oc(=O)c23)cc1OC	none (no result: IL1B secr inh, HT1080 IDH1KD tx, ELG1 DNA repair, HT1080NT lethal)
CN(Cc1nccn1C)C(=O)CC1C(=O)NCCN1Cc1ccc(F)cc1Cl (centres undefined)	none
Cc1ccc(Cn2c(C(C)Nc3nc(-c4ccc(F)cc4)cs3)nc3cc(C(=O)NCCCO)ccc32)cc1 (centres undefined)	TDP1 cell CPT inconclusive, DT40 TDP1 no CPT inconclusive (no result: ELG1 DNA repair)
COc1ccccc1CC(NC(C)=O)C(=O)NC1CCN(C(=O)Nc2ccccc2F)CC1 (centres undefined)	none
CCC(C)c1ccccc1N1CC(C(=O)N(C)CC(=O)Nc2cccc(F)c2)CC1=O (centres undefined)	IL1B secr inh -61
CCN1CCN(c2ccc(S(=O)(=O)N3CCCCC3)cc2NC(=O)c2ccc(OC(F)F)cc2)CC1	IL1B secr inh -75.7, TDP1 cell CPT inconclusive, DT40 TDP1 no CPT inconclusive
OCCN(CCO)c1ncnc2c1sc1nc(N3CCOCC3)c3c(c12)CCCC3	TDP1 cell CPT 16.4µM, DT40 TDP1 no CPT 18.4µM
Cc1ccc(CN2C3=NCCN3c3ccccc32)cc1	IL1B secr inh inconclusive, TDP1 cell CPT inconclusive, DT40 TDP1 no CPT inconclusive
Cc1cc(C)c(CN2CCC(n3nccc3NC(=O)c3ccccc3Cl)CC2)cc1C	TDP1 cell CPT 15µM, HT1080 IDH1KD tx inconclusive, DT40 TDP1 no CPT inconclusive, HT1080NT lethal inconclusive
CCC(C)NS(=O)(=O)c1ccc(NC(=O)C(Sc2ccccc2)c2ccccc2)cc1 (centres undefined)	IL1B secr inh -54, TDP1 cell CPT inconclusive, HT1080 IDH1KD tx inconclusive, DT40 TDP1 no CPT inconclusive, ELG1 DNA repair inconclusive
CC(=O)c1ccc(-c2ccc([C@H]3[C@@H]4C=CCC[C@@]4(C)C(=O)N3Cc3ccccc3)c(F)c2)cc1	TDP1 cell CPT 20.6µM, HT1080 IDH1KD tx inconclusive, DT40 TDP1 no CPT 16.4µM, ELG1 DNA repair inconclusive, HT1080NT lethal inconclusive
Cc1cccc(NC(=S)N2CCN(C(=O)c3ccco3)CC2)c1C	none
CCOC(=O)C1=C(C)NC(C)=C(C(=O)OC)C1c1cccc([N+](=O)[O-])c1 (centres undefined)	TDP1 cell CPT 11.9µM!, DT40 TDP1 no CPT 15µM!
COCCCNC(=S)N1CCCN(c2nc3cc(C)c(C)cc3cc2C#N)CC1	IL1B secr inh -74, TDP1 cell CPT inconclusive, DT40 TDP1 no CPT inconclusive, ELG1 DNA repair inconclusive
COc1ccc(C(=O)N2CCCCC2c2cc(C(=O)NCc3ccccc3)no2)cc1 (centres undefined)	TDP1 cell CPT inconclusive (no result: ELG1 DNA repair)
COc1ccc(C)cc1NC(=O)C1CCN(S(=O)(=O)c2ccc3[nH]c(=O)oc3c2)CC1	none (no result: IL1B secr inh, HT1080 IDH1KD tx, ELG1 DNA repair, HT1080NT lethal)
CCOC(=O)N1CCN(C(=O)CSc2nc3c(cnn3-c3ccccc3)c(=O)[nH]2)CC1	TDP1 cell CPT inconclusive, DT40 TDP1 no CPT 23µM, ELG1 DNA repair inconclusive
CCC(=O)OCC(=O)C1(OC(=O)CC)[C@H](C)C[C@H]2[C@H]3[C@H]([C@@H](O)C[C@@]21C)[C@@]1(C)C=CC(=O)C=C1C[C@H]3Cl (some centres undefined)	IL1B secr inh -51, HT1080 IDH1KD tx inconclusive, HT1080NT lethal inconclusive

Screens deposited in PubChem BioAssay by National Center for Advancing Translational Sciences (NCATS).
